In all, about 340,000 compounds went through this assay and about 3,300 (0.97%) were called active. The sample holds actives, similar compounds and a random draw of the others, so the mix is not that of the screen. Unmarked numbers belong to inactive results.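 How the source made its calls: active means mean activation above about 17%, with every replicate also reaching it (limit read from the data, passing the limit was not always enough); inconclusive means only one of the two conditions met; inactive means the rest.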

The target in the assay is Protein FosB (Mus musculus) (UniProt P13346). In words: enhancers of mouse delta FosB DNA binding – biochemical, fluorescence polarization, TAMRA-CDK5 oligo, single point, primary screen (AID 493131).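 Further: fluorescence polarization rise as delta FosB binds a TAMRA Cdk5 AP-1 oligo.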 Particulars: purified delta FosB, at 25 µM, active compounds read high, percent of positive-control signal above neutral wells. In general terms: Polarisation of emitted light reports the rotation of a fluorescent probe.
Sequence of Protein FosB (Mus musculus) (P13346 whole entry, looked up): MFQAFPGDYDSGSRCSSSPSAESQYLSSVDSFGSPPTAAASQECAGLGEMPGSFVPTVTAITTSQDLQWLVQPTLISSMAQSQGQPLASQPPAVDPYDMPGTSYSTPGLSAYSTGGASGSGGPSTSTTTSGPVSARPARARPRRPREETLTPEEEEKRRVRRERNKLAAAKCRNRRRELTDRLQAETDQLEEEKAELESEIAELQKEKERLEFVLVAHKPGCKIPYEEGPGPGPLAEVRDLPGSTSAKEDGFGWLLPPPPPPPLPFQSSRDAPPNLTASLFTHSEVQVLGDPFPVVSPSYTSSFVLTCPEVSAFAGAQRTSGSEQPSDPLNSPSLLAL
As for `Cc1ccc(C(C)C)c(OCCSc2nc3ccccc3n2CC(=O)O)c1`, the activation is -20.9%.

Take `O=C(COc1coc(CN2CCN(c3ccccc3F)CC2)cc1=O)N1CCc2ccccc21`: the activation was 21.9% (active).

As to `Cc1cc(C)n2nc(CNS(=O)(=O)c3c(F)c(F)c(F)c(F)c3F)nc2n1`, the activation was -1.9%.

With `Cc1ccc(NC(=O)NNC(=O)c2sccc2-n2cccc2)cc1`, the activation is -2.71%.

Consider `Cc1sc2nc(COC(=O)C(NC(=O)c3ccc(Cl)cc3Cl)C(C)C)[nH]c(=O)c2c1C` (stereo not given), for which the activation is -6.82%.

For the compound `CCCCC(c1nnnn1CS(=O)(=O)c1ccc(C)cc1)N1CCC(C(N)=O)CC1` (stereo not given), the activation is -1.34%.

Turning to `COc1ccc(-c2cc(=O)oc3cc(OC(C)C(=O)NCC4CCC(C(=O)O)CC4)ccc23)cc1` (stereo not given), the activation is 2.8%.

Take `CCc1ccc(CNC(=O)C2CC(=O)N(CCc3ccc(C)cc3)C2)cc1` (stereo not given): the activation was -3.6%.

With `COc1ccccc1C1=Nc2cccc3cccc(c23)N1`, the activation is -1.27%.

As for `COc1cc(C(C)=O)ccc1OC(C)C(=O)Nc1ccc(S(=O)(=O)N2CCCC2)cc1` (stereo not given), the activation was -5.8%.

Consider `O=C(c1ccc(F)cc1)c1cn(Cc2ccc(F)cc2)c2cc3c(cc2c1=O)OCCO3`, for which the activation was -2.37%.

As for `COc1cccc(CN(C)CC(=O)Nc2sc3c(c2C#N)CCC3)c1`, the activation is -3.77%.

With `O=C(Nc1nc(-c2ccc(-c3ccccc3)cc2)cs1)c1cnccn1`, the activation is 21.9% (active).

For `Cn1ncc2c(NNC(=O)Cc3cccc4ccccc34)ncnc21`, the activation was 2.75%.

As for `Cc1sc2ncnc(N3CCC(C(=O)NNC(=O)c4ccc(F)cc4)CC3)c2c1C`, the activation was -4.25%.

As for `C=CCn1c(Oc2ccc(C(=O)OC)cc2)nc2c1c(=O)n(C)c(=O)n2C`, the activation is 2.74%.

`CCOC(=O)C1=C(C)N(C[C@@H]2CC[C@@H](Cc3ccc(-c4ccccc4)cc3)O2)C(=O)NC1c1ccc([N+](=O)[O-])cc1` (stereo not given in full): the activation was -9.34%.

`COc1ccc(NS(=O)(=O)c2ccc(C(=O)Nc3c(C)n(C)n(-c4ccccc4)c3=O)cc2)cc1`: the activation is 1.19%.

Regarding `Cc1ccc2nc(N(CCN(C)C)C(=O)C3=COCCO3)sc2c1`, the activation was -2.06%.

On to `NC(=O)Nc1ccc(C(=O)OCC(=O)NC2CCCc3ccccc32)cc1` (stereo not given), for which the activation is 0.99%.

Take `CC(C)n1cnc2c(NCc3ccccc3)cc(OCC3CCN(C)CC3)cc21`: the activation is 91.8% (active).

Take `CC(C)NS(=O)(=O)c1ccc(OCC(=O)Nc2ccc3c(c2)OCCO3)cc1`: the activation is -10.5%.

Take `COc1cc(C2C(C(=O)Nc3ccc(F)cc3)=C(C)Nc3nc(CCCO)nn32)cc(OC)c1OC` (stereo not given): the activation was -9.9%.

With `CC(=O)c1ccc(NC(=O)C2CC(=O)Nc3nc4ccccc4n32)cc1` (stereo not given), the activation was 19.8% (active).

As to `O=C(Nc1ccccc1C(F)(F)F)c1cc(-c2ccc(O)cc2)on1`, the activation was 0.0145%.

As for `C[C@@H](CN1CCC[C@H]1CN1C(N)=NC[C@@H]1Cc1ccccc1)N1C[C@@H](Cc2ccccc2)N(CCCC2CCCC2)C1=N`, the activation is -7.85%.

For `Cc1cccc(C(=O)Nc2ccccc2-c2nnn(CC(=O)Nc3ccc4c(c3)OCCO4)n2)c1`, the activation is 20.1% (active).

`CC(Sc1nc2cc(Cl)ccc2s1)C(=O)Nc1ccc2c(c1)OCO2` (stereo not given): the activation was -3.52%.

Regarding `CC(=O)Nc1ccc(NC(=O)C(NS(=O)(=O)c2ccc3c(c2)OCCO3)C(C)C)cc1` (stereo not given), the activation is 36.7% (active).

In the case of `CCn1c(NC(=O)c2ccccc2)c(-c2cccs2)c(=O)c2ccccc21`, the activation is -4.73%.

As to `CC(=O)Nc1ccc(S(=O)(=O)N2CCC(NC(=O)c3ccccc3)CC2)cc1`, the activation is 3.46%.

Turning to `Cc1cccc(CSc2nc3c(c(=O)n2C)SCC3)c1`, the activation was -8.87%.

In the case of `COc1ccc(N(C)S(=O)(=O)c2ccc3c(c2)CC(C)N3C(=O)C2CC2)c(OC)c1` (stereo not given), the activation was -12.2%.

With `O=C(Nc1cccnc1Cl)c1cc(-c2ccccc2O)on1`, the activation is 64.8% (active).

Take `CCCCNC(=S)N/N=C1\CCCCc2ccccc21`: the activation is -5.41%.

Regarding `COc1ccc(-c2cc3nc(C)c(CCC(=O)NC(C)CCc4ccco4)c(C)n3n2)c(OC)c1` (stereo not given), the activation was -2.13%.

For the compound `CC1CCC(N2CC(=O)N(Cc3ccc4c(c3)OCO4)C(c3ccc(F)cc3)C2=O)CC1` (stereo not given), the activation is -1.56%.

With `Cc1ccc(S(=O)(=O)NCc2ccc(C(=O)NC3CCC(C)CC3)cc2)cc1` (stereo not given), the activation is 1.88%.

For `O=c1[nH]snc1-c1c(Cl)cccc1Cl`, the activation is -3.4%.

Regarding `O=C(Nc1ccc2ccccc2c1)/C(=C/c1cccc(Br)c1)NC(=O)c1ccco1`, the activation was 23% (active).

On to `Nc1nonc1-n1nnc(C(=O)N/N=C/C2CCCCC2)c1-c1ccccc1`, for which the activation is -11.3%.

Consider `Cn1ccnc1SCC(=O)Nc1ccc2c(c1)OCCO2`, for which the activation was -4.18%.

On to `O=C(NCc1ccco1)c1ccc(Cn2c(=O)c3sccc3n(Cc3ccc(F)cc3)c2=O)cc1`, for which the activation is -6.02%.

Consider `COc1ccccc1NC(=O)CCC(=O)OC(C)C(=O)c1ccccc1` (stereo not given), for which the activation was -0.918%.

With `COc1cc2[nH]c(=O)n(CCC(=O)NC3CCN(Cc4ccccc4)CC3)c(=O)c2cc1OC`, the activation is -7.1%.

Consider `CC(C(=O)O)N1C(=O)c2cccc3cccc1c23` (stereo not given), for which the activation is 2.8%.

For the compound `COc1ccc(NC(=O)CCC(=O)Nc2nnc(C3CCCCC3)s2)cc1`, the activation is 23.2% (active).

Take `COc1cc(O)c2c(=O)c3c(O)c(O)ccc3oc2c1OC`: the activation is -1.22%.

In the case of `COc1ccc2c(c1)c(=O)c(C(=O)c1ccc(Cl)cc1)cn2CC(=O)Nc1ccc(F)cc1`, the activation was 101% (active).

Consider `COc1ccc(Cn2c(=O)cc(C)[nH]c2=S)cc1`, for which the activation is -1.58%.

For `COc1cc2ccccc2cc1C(=O)Nc1ccccc1C`, the activation was -12.4%.

Consider `COC(=O)c1ccc(C23CC4(C2)[C@H](CN(Cc2cccnc2)[C@@H]4c2ccccc2)C3c2ccc(Cl)nc2)cc1` (stereo not given in full), for which the activation is 23.5% (active).

Regarding `N#CCCN1CCN(S(=O)(=O)c2ccc(S(=O)(=O)NC3CCCCC3)cc2)CC1`, the activation is -3.88%.

For the compound `COc1ccc(-n2c(SCC(=O)Nc3sc4c(c3C#N)CCCC4)nnc2-c2ccc(O)cc2)cc1`, the activation was 23.1% (active).

As to `O=C(CCc1ccccc1)Nc1ccc(NC(=O)C2CC2)nc1`, the activation is 4.2%.

Turning to `Nc1nnc(SCC(=O)OCc2ccc(Cl)c(Cl)c2)s1`, the activation was -5.37%.

For `Cc1ccc(NC(=O)NC(=O)N(C2CCCCC2)S(=O)(=O)c2ccccc2)cc1`, the activation is -0.8%.

As to `Cc1c(/C=N\NC(=O)c2cc3ccccc3o2)c2ccccc2n1C`, the activation was -8.02%.

Consider `Cc1cc(C)cc(NC(=O)C(OC(=O)c2ccc(O)cc2)c2ccccc2)c1` (stereo not given), for which the activation was 6.84%.

Consider `COc1ccc2sc(N(CCCN(C)C)C(=O)c3ccc(S(=O)(=O)N(C)C4CCCCC4)cc3)nc2c1`, for which the activation was 15.3%.

For `Cc1cccc(C)c1NC(=O)c1ccc(CN2CCc3ccccc3C2)cc1`, the activation is 5.39%.

In the case of `O=C(CN1CCN(S(=O)(=O)c2ccc(Cl)s2)CC1)N1CCCCC1`, the activation was -6.89%.

With `CCCCn1c(N)c(N(CCC(C)C)C(=O)c2ccc([N+](=O)[O-])o2)c(=O)[nH]c1=O`, the activation was -0.599%.

For the compound `Oc1ccccc1CNc1ncc(Br)cc1Br`, the activation was -0.334%.

As to `Cc1ccc(SCC(=O)Nc2ccc3c(c2)OCCO3)cc1`, the activation was -1.62%.

In the case of `O=C1c2ccccc2C(=O)N1CCCCCCN1C(=O)c2ccccc2C1=O`, the activation was -2.1%.

Turning to `O=C(N/N=C/c1ccc(OCc2ccccc2)cc1)c1ccc(O)cc1`, the activation was 19.7% (active).

`CCn1cc(C(=O)OCC(=O)Nc2cccc(C)c2)c(=O)c2ccc(C)nc21`: the activation was -9.83%.

In the case of `O=C(NCCCN1CCOCC1)c1cc2c(s1)CCC2`, the activation was -3.83%.

As to `CCCc1cc(=O)[nH]c(SCC(=O)Nc2sc3c(c2C#N)CCCC3)n1`, the activation was -10.9%.

Consider `COc1ccc(C2CC(=O)Nc3sc(=N)c4c(N)c(C#N)c(N)nc4c32)cc1OC` (stereo not given), for which the activation is 2.35%.

`Oc1c(C(c2ccco2)N2CCC3(CC2)OCCO3)sc2ncnn12` (stereo not given): the activation is -7.56%.

Take `Cc1cccc(Nc2nnc(SCC(=O)c3c(N)n(C4CC4)c(=O)[nH]c3=O)s2)c1C`: the activation was -2.18%.

Regarding `Cc1cc(C)n(CC(O)COc2ccc(C(C)(C)C)cc2)n1` (stereo not given), the activation is -7.22%.

`COc1ccc(NC(=O)CSc2nc(N)c(-c3ccccc3)c(=O)[nH]2)cc1`: the activation is -6.21%.

As to `COc1ccc(Cl)cc1NC(=O)CNc1ccccc1F`, the activation is 0.137%.

Turning to `CC(Sc1nncn1C)C(=O)Nc1ccccc1-c1ccccc1` (stereo not given), the activation is -4.45%.

As to `Cc1ccc(-c2cc(C(=O)N/N=C/C=C/c3ccccc3)n[nH]2)o1`, the activation was 23.5% (active).

`O=C(Cc1nc2ccccc2[nH]c1=O)c1ccc(Cl)cc1`: the activation was 25% (active).

For the compound `Cc1sc2ncnc(N3CCC(C(=O)Nc4ccc(F)cc4Cl)CC3)c2c1C`, the activation is -2.12%.

In the case of `Cc1ccccc1NC(=O)c1ccc(COc2ccc3c(C)cc(=O)oc3c2)cc1`, the activation is 22.2% (active).

Consider `COc1cc(OC)cc(C(=O)N[C@H](C(=O)NNC(=O)c2ccc(Br)cc2)C(C)C)c1`, for which the activation is 23.4% (active).

With `NC(N)=Nc1nc2ccc(Br)cc2c(=O)[nH]1`, the activation was 42.4% (active).

In the case of `COc1c(O)cc2oc(-c3ccc(O)c(O)c3)cc(=O)c2c1O`, the activation is -4.25%.

Regarding `CC(=O)Nc1sc2c(c1C(c1cccc(F)c1)N1CCN(CCO)CC1)CCCC2` (stereo not given), the activation is -12.2%.

As for `COc1cc(C)ccc1OCC(=O)OCC(=O)c1ccc[nH]1`, the activation is 6.43%.

In the case of `C=CCc1ccccc1OCC(O)CN1CCN(CCO)CC1` (stereo not given), the activation was -2.68%.

As for `CC(C)CCNC(=O)c1ccc2c(Cl)c3c(nc2c1)CCC3`, the activation is -19.8%.

On to `CCOC(=O)N1CCN(C(=O)C2CCCN(c3ncnc4c3sc3cccc(F)c34)C2)CC1` (stereo not given), for which the activation was -16.9%.

Regarding `COc1ccc(C2CC(c3cccs3)Nc3nnnn32)cc1` (stereo not given), the activation was -5.14%.

The values are drawn from PubChem BioAssay AID493131 (Broad Institute, 2011).
